{
  "source": "PubChem BioAssay AID743286",
  "about": "(National Center for Advancing Translational Sciences (NCATS), 2014)",
  "note": "Hit rate of the full screen: of about 1,100 compounds, about 340 (31%) were called active. Roughly 40% stayed inconclusive and do not appear here. A selection follows. A number with no mark means an inactive call. Calls follow the shape of the dose curve; as a rule, active = well fitted inhibition curve with a large enough effect; inconclusive = small, poorly fitted or top-dose-only effect; inactive = flat fitted curve, though single readings scatter. Potency is read from the fitted curve at half-maximal effect.",
  "data": [
    {"biological_target": "Phosphatidylinositol 5-phosphate 4-kinase type-2 alpha (Homo sapiens) (UniProt P48426)", "sequence (P48426 whole entry, looked up)": "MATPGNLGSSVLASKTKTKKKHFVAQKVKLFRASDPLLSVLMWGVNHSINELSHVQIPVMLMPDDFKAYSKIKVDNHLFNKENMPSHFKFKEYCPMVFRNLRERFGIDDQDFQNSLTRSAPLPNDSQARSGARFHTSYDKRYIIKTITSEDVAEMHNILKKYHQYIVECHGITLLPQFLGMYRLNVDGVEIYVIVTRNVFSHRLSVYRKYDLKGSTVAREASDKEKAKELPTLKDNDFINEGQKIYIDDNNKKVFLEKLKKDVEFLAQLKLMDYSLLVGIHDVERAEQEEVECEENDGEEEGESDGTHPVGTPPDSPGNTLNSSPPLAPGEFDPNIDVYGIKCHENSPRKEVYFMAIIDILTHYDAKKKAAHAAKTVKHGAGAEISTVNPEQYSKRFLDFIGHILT", "test": "qHTS for Inhibitors of PI5P4K: Confirmation in Primary Assay; also: nearly all actives have a fitted effect of over 65% in size", "settings": "PI5P4Kalpha enzyme, ADP-Glo luminescence, 60 min; series mostly up to 76.9 µM; activity change, negative = inhibition: at the top concentration", "from_the_text": "In addition to finding PI5P, we discovered the type II phosphatidylinositol 5-phosphate 4-kinase (PI5P4K) family (alpha, beta, gamma isoforms) that catalyze the conversion of PI5P to PI(4,5)P2. Alternatively, PI(4,5)P2 can also be synthesized through phosphatidylinositol-4-phosphate (PI4P) by the type I phosphatidylinositol 4-phosphate 5-kinases (PI4P5K). These PI5P4K enzymes therefore represent one way by which cells can regulate endogenous PI5P levels and play important roles in insulin signaling and in stress responses. […] A qHTS PI5P4K-alpha ADP-Glo assay was developed to identify specific modulators of human PI5P4K, phosphatidylinositol-5-phosphate 4-kinase (Type II PIPK). This assay was screened against the MLSMR containing ~400,000 small molecules (PubChem AID 652105). To confirm that the hits were not interacting with the detection enzyme system, a 1536-well counterscreen against the ADP-Glo kit (Promega) was utilized, as described in Davis et al., 2013 [1]. Davis et al., PLoS One. 2013;8(1):e54127. NIH Chemical Genomics Center [NCGC] NIH Molecular Libraries Probe Centers Network [MLPCN] MLPCN Grant: MH096575 Assay Submitter (PI): Atsuo Sasaki, Beth Israel Deaconess Medical Center\n2 microL of PI5P4Kalpha/substrate buffer (columns 1-2, 5-48) are dispensed into Greiner white solid bottom 1536-well assay plates; column 3 receives only PI5P4Kalpha buffer as 0x substrate controls; column 4 receives only substrate buffer as 0x PI5P4Kalpha controls. Final assay buffer consists of 0.038 M HEPES pH 7.4, 0.28 mM EGTA, 0.1% CHAPS, and 5% DMSO (final concentration). Compounds are then transferred via Kalypsys pin tool equipped with 1536-pin array (10 nL slotted pins, V&P Scientific, San Diego, CA). Following addition of compound, 1 microL of ATP (5 microM final concentration, all columns) is added to initiate the reaction. ATP is diluted in an assay buffer consisting of 0.02 M HEPES pH 7.4, 60 mM MgCl2, 15 microM ATP, and 0.1% CHAPS. The plates are then incubated at room temperature for 60 minutes. ADP-Glo reagent 1 is added (2 microL) and plates incubated for 45 minutes, before ADP-Glo reagent 2 (4 microL) is added and plates incubated for 30 minutes. They are then transferred to a ViewLux high-throughput CCD imager (PerkinElmer) wherein single end-point measurements of luminescence are acquired using a clear filter.", "units": {"activity change, negative = inhibition": "%"}, "values": [
      {"smiles": "CCc1ccccc1N1CSC2=C(C#N)C(c3ccccc3F)CC(=O)N2C1", "note": "(stereo not drawn)", "Potency": "14.1 µM (active)"},
      {"smiles": "Cc1ccc(C)c(NC(=O)c2ccc3c(c2)N(Cc2ccc(F)cc2)C(=O)CS3=O)c1", "note": "(stereo not drawn)", "activity change, negative = inhibition": -0.517},
      {"smiles": "OCCNc1nc(Nc2ccc(Cl)c(Cl)c2)nc2ccccc12", "Potency": "31.6 µM (active)"},
      {"smiles": "Cc1cccc(Nc2nc(NCc3ccco3)c3ccccc3n2)c1", "Potency": "35.5 µM (active)"},
      {"smiles": "Cc1cccc2cc(CN(Cc3cccnc3)C(=S)NCCCN(C)C)c(=O)[nH]c12", "activity change, negative = inhibition": 0.897},
      {"smiles": "Cc1ccc(-c2nc3c(c(=O)[nH]c(=O)n3Cc3ccccc3)n2C)o1", "Potency": "5.62 µM (active)"},
      {"smiles": "COc1ccc(CN2CCC(=O)N([C@H](CO)CC(C)C)CC2)cc1OC", "activity change, negative = inhibition": -0.623},
      {"smiles": "O=C1NC(c2cccs2)Nc2ccccc21", "note": "(stereo not drawn)", "activity change, negative = inhibition": -12.8},
      {"smiles": "NC(=O)[C@@H]1CC2(CC(c3cccc(NC(=O)COc4ccc(Cl)cc4)c3)=NO2)CN1C(=O)COc1ccc(Cl)cc1", "note": "(stereo partly drawn)", "activity change, negative = inhibition": -15.9},
      {"smiles": "C[C@H](NC(=O)c1nc[nH]c1C(=O)N[C@@H](C)C(=O)OC(C)(C)C)C(=O)OC(C)(C)C", "activity change, negative = inhibition": 2.51},
      {"smiles": "CCOc1ccccc1N1CSC2=C(C#N)C(c3c(OC)ccc4ccccc34)CC(=O)N2C1", "note": "(stereo not drawn)", "Potency": "20 µM (active)"},
      {"smiles": "NS(=O)(=O)c1cc(C(=O)NC2CCSc3ccccc32)ccc1Cl", "note": "(stereo not drawn)", "Potency": "0.891 µM (active)"},
      {"smiles": "O=C(Nc1ccccc1Cl)c1ccc2nccnc2c1", "activity change, negative = inhibition": -5.39},
      {"smiles": "Cc1cc(NC(=O)CSc2sc3c(O)cc(=O)[nH]c3c2C#N)ccc1Br", "Potency": "8.91 µM (active)"},
      {"smiles": "c1ccc(-c2cc3nc(NCC4CC4)nc(NCC4CCCCC4)c3s2)cc1", "Potency": "20 µM (active)"},
      {"smiles": "CCOc1ccc(NC(=O)N2CCC(n3nnc4ccccc43)CC2)cc1", "activity change, negative = inhibition": 1.23},
      {"smiles": "CCOc1ccc(CCNS(=O)(=O)c2cn(C)cn2)cc1OCC", "activity change, negative = inhibition": -0.0108},
      {"smiles": "Nc1c(C(=O)O)cnc2c(-c3ccc(Cl)cc3)cnn12", "Potency": "6.31 µM (active)"},
      {"smiles": "CCCCOc1ccc(S(=O)(=O)NC(=O)C2(C)CCN2C(=O)CCc2ccccc2)cc1", "note": "(stereo not drawn)", "activity change, negative = inhibition": 2.58},
      {"smiles": "NS(=O)(=O)c1ccc(NC(=O)C2Cc3ccccc3CN2C(=O)c2ccco2)cc1", "note": "(stereo not drawn)", "Potency": "14.1 µM (active)"},
      {"smiles": "CCN1CCN(C(=O)Cn2nc(-c3ccc(Cl)cc3)ccc2=O)CC1", "activity change, negative = inhibition": 7.36},
      {"smiles": "Cc1oc(-c2ccc(Cl)cc2)cc1-c1nn2c(-c3ccoc3C)nnc2s1", "Potency": "14.1 µM (active)"},
      {"smiles": "NC(=O)c1ccc(-n2c(CCC(=O)O)ccc2-c2cccs2)cc1", "Potency": "3.98 µM (active)"},
      {"smiles": "O=C(NCCCN1CCOCC1)c1sc2cc([N+](=O)[O-])ccc2c1Cl", "Potency": "14.1 µM (active)"},
      {"smiles": "COc1ccc(CCNC(=O)c2cc(-c3ccco3)nc3ccccc23)cc1", "Potency": "15.8 µM (active)"},
      {"smiles": "Cc1cc2nc(NC(=O)C3(C)CCN3C(=O)C(C)C)[nH]c2cc1C", "note": "(stereo not drawn)", "activity change, negative = inhibition": -17.4},
      {"smiles": "COCCNC(=O)C(c1ccc(Cl)cc1)N(Cc1ccco1)C(=O)CCC(=O)Nc1ccccn1", "note": "(stereo not drawn)", "activity change, negative = inhibition": 0.846},
      {"smiles": "COc1ccc(CCn2c(O)cc3nn(-c4nc5ccccc5s4)c(=O)c-3c2C)cc1", "Potency": "11.2 µM (active)"},
      {"smiles": "COCCN(C(=O)COC(=O)c1cc2c(s1)CCC2)c1c(N)n(Cc2ccccc2)c(=O)[nH]c1=O", "Potency": "3.16 µM (active)"},
      {"smiles": "O=C(NCc1ccccc1)C(c1ccccc1)n1c(=O)c(-c2ccco2)nc2ccccc21", "note": "(stereo not drawn)", "activity change, negative = inhibition": -24.1},
      {"smiles": "O=C(O)C1Nc2c(Cl)cc(Cl)c(Cl)c2C2C=CCC12", "note": "(stereo not drawn)", "Potency": "8.91 µM (active)"},
      {"smiles": "CCCn1c(SCC(=O)N2c3ccccc3Sc3ccccc32)nc2c1c(=O)n(C)c(=O)n2C", "activity change, negative = inhibition": -3.15},
      {"smiles": "O=C(Cn1cncn1)NCc1ccccc1Br", "activity change, negative = inhibition": -17.6},
      {"smiles": "CCOC(=O)C1(C)CCCN(C(=O)c2ccccc2C(F)(F)F)C1", "note": "(stereo not drawn)", "activity change, negative = inhibition": -4.14},
      {"smiles": "CN1CCN(C(c2ccccc2)c2ccc(Cl)cc2)CC1", "note": "(stereo not drawn)", "activity change, negative = inhibition": -13.3},
      {"smiles": "CN1CCN(S(=O)(=O)c2ccc(N3CCc4ccccc4C3)nc2)CC1", "activity change, negative = inhibition": -1.8},
      {"smiles": "Cc1cccc(S(=O)(=O)NC(=O)C2(C)CCN2C(=O)Cc2cc(F)ccc2F)c1", "note": "(stereo not drawn)", "activity change, negative = inhibition": -1.58},
      {"smiles": "COc1cc(Cn2c3ccc(NC(=O)CCc4ccccc4)cc3c(=O)n2C)ccc1F", "activity change, negative = inhibition": -2.41},
      {"smiles": "Cc1ccc2cc(CCl)c(Cl)nc2c1", "activity change, negative = inhibition": -0.529},
      {"smiles": "COc1ccc(S(=O)(=O)N2CCN(C(=O)C3COc4ccccc4O3)CC2)cc1", "note": "(stereo not drawn)", "Potency": "10 µM (active)"},
      {"smiles": "Cc1ccc(-c2cc(C(=O)NCc3ccco3)c3ccccc3n2)o1", "Potency": "14.1 µM (active)"},
      {"smiles": "Cc1cc(C)cc(NC(=O)Cn2nnc(C(=O)NCc3ccc(F)cc3)c2N)c1", "activity change, negative = inhibition": -0.223},
      {"smiles": "CCC(=O)Oc1ccc(C(=O)Nc2c[nH]c(=O)[nH]c2=O)cc1", "activity change, negative = inhibition": -4.14},
      {"smiles": "O=C(NCCN1CCN(c2ccccc2)CC1)C1CCCN(S(=O)(=O)c2cnc[nH]2)C1", "note": "(stereo not drawn)", "activity change, negative = inhibition": 3.17},
      {"smiles": "COC(=O)CSc1nc(C)cc(C)n1", "activity change, negative = inhibition": 1.95},
      {"smiles": "COc1ccc(NC(=O)CSc2nnc(-c3ccco3)c(-c3ccco3)n2)cc1OC", "activity change, negative = inhibition": -19.8},
      {"smiles": "COc1ccccc1NC(=O)CSc1sc2c(O)cc(=O)[nH]c2c1C#N", "Potency": "10 µM (active)"},
      {"smiles": "O=C(Nc1nnc(COc2ccc(Cl)cc2)s1)c1cccs1", "activity change, negative = inhibition": -13.3},
      {"smiles": "Cc1ccc(NC(=O)c2cccc(C(=O)Nc3ccc(C)cc3C(=O)O)c2)c(C(=O)O)c1", "Potency": "8.91 µM (active)"},
      {"smiles": "CCCCn1c(=O)[nH]c(=O)c2c1nc(-c1ccc(-c3ccccc3Br)o1)n2CC", "activity change, negative = inhibition": -29.7},
      {"smiles": "COC(=O)c1ccc2c(c1)/C(=C/c1cc(Br)c(O)c(Br)c1)C(=O)N2", "Potency": "0.823 µM (active)"},
      {"smiles": "CCn1c(C(=O)OC)cc2c1ccn2-c1ccc(F)cc1", "activity change, negative = inhibition": 12},
      {"smiles": "NC(=O)c1ccsc1NC(=O)COC(=O)c1ccccc1F", "Potency": "22.4 µM (active)"}
    ]}
  ]
}
